# The panel holds about 79,000 compounds, 15% with a hit somewhere; the sample as a whole holds those more often. A number with no mark means an inactive call. Activity calls are given as the source filed them. Rule as the data show it: active = growth inhibition above about 70%; inactive = the rest.
# Key:
# [1] = NCI Yeast Anticancer Drug Screen. Data for the rad50 strain (AID 155);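 also: 0% = growth of vehicle-only cultures of the same strain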; conditions: S. cerevisiae rad50 strain growth inhibition, stronger effect = higher value
# Summary of the method: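 DNA repair mutant yeast, compound exposure, growth read-out; inhibition is taken relative to vehicle.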
# [2] = NCI Yeast Anticancer Drug Screen. Data for the mec2-1 strain (AID 157); conditions: S. cerevisiae mec2-1 strain, stronger effect = higher value
# Summary of the method: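 Each compound was tested on mec2-1 yeast, a strain altered in DNA damage repair or cell cycle control. Growth inhibition is reported relative to vehicle.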
# [3] = NCI Yeast Anticancer Drug Screen. Data for the sgs1 mgt1 strain (AID 161);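 also: 0% = growth of cultures given vehicle only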; conditions: S. cerevisiae sgs1 mgt1 strain, stronger effect = higher value
# Summary of the method: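 Read-out: growth inhibition vs vehicle controls. Cells: mutant yeast strain deficient in DNA damage repair.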
# [4] = NCI Yeast Anticancer Drug Screen. Data for the cln2 rad14 strain (AID 165);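 also: 0% = growth equal to vehicle treated cultures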; conditions: S. cerevisiae cln2 rad14 strain, stronger effect = higher value
# Summary of the method: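 Test compounds were added to cln2 rad14 yeast cultures; inhibition of growth was then determined by comparison with vehicle treatment.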
# [5] = NCI Yeast Anticancer Drug Screen. Data for the bub3 strain (AID 167); conditions: S. cerevisiae bub3 mutant strain, stronger effect = higher value
# Summary of the method: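 In this screen, a yeast mutant lacking normal mitotic checkpoint function is challenged with compound. Relative growth versus vehicle gives the inhibition value.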
# [6] = NCI Yeast Anticancer Drug Screen. Data for the mlh1 rad18 strain (AID 175); conditions: S. cerevisiae mlh1 rad18 strain growth inhibition, stronger effect = higher value
# Summary of the method: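 Inhibition values reflect reduced growth of mutant yeast versus vehicle-treated controls following compound exposure; the mutations affect DNA damage repair.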
# [7] = at 5.0 µM (retest, dose inferred, filed as 0.5)
# [8] = at 50.0 µM (retest, dose inferred, filed as 5.0)
SMILES,"growth inhibition [1, 7]","growth inhibition [1, 8]",growth inhibition ([1]; at 50.0 µM),"growth inhibition [2, 7]","growth inhibition [2, 8]",growth inhibition ([2]; at 50.0 µM),"growth inhibition [3, 7]","growth inhibition [3, 8]",growth inhibition ([3]; at 50.0 µM),"growth inhibition [4, 7]","growth inhibition [4, 8]",growth inhibition ([4]; at 50.0 µM),"growth inhibition [5, 7]","growth inhibition [5, 8]",growth inhibition ([5]; at 50.0 µM),"growth inhibition [6, 7]","growth inhibition [6, 8]",growth inhibition ([6]; at 50.0 µM)
O=C(O)CSc1nc(-c2ccccc2)c(-c2ccccc2)n1-c1ccccn1,1%,5%,76.2% (active),-6%,-10%,40.5%,-12%,4%,82.8% (active),18%,4%,61.8%,-13%,-9%,47.4%,8%,6%,11.2%
O=C(Cl)c1cc(-c2ccc(Cl)cc2)nc2c(Cl)cccc12,6%,98% (active),72.5% (active),11%,99% (active),61.2%,5%,99% (active),84.8% (active),3%,99% (active),42.4%,4%,99% (active),74.2% (active),9%,99% (active),87.2% (active)
OC(c1cc2ccccc2o1)c1cc2ccccc2s1 (stereo not given),-4%,95% (active),44.2%,-11%,94% (active),75.2% (active),2%,46%,70.4% (active),-12%,97% (active),61.6%,-6%,93% (active),78.7% (active),16%,94% (active),43%
CN(C)c1nc(NNS(=O)(=O)c2ccc(N)cc2)nc(N(C)C)n1,1%,-17%,-27.1%,2%,-1%,7.55%,1%,-72%,-5.75%,2%,-6%,55%,-6%,-8%,-12.3%,-1%,0%,3.85%
CC(C)SCC1CO1 (stereo not given),-1%,1%,-19.6%,-1%,-4%,3.9%,-1%,1%,18.1%,2%,-11%,47.5%,0%,-9%,-6.55%,-1%,-5%,-3.5%
C/C(=N\NC(=S)N1CCN(Cc2ccccc2)CC1)c1ccccn1,23%,76% (active),90.3% (active),23%,85% (active),88.8% (active),12%,80% (active),31.2%,8%,73% (active),-14.7%,31%,96% (active),11.7%,15%,74% (active),81.6% (active)
O=S1(=O)CC(Cl)(Cl)C1,3%,49%,19.6%,3%,52%,2.85%,7%,20%,15.1%,-1%,25%,75.3% (active),4%,58%,-17.8%,5%,58%,11.6%
c1coc(C2=Nc3cccc4cccc(c34)N2)c1,6%,84% (active),50.5%,5%,62%,10.3%,36%,81% (active),76.7% (active),4%,65%,32.5%,5%,94% (active),36.4%,-13%,96% (active),54.6%
O=S(O)CCCCCSSc1ccccc1,-1%,12%,22.9%,4%,40%,12.1%,3%,36%,30.1%,-9%,14%,50.5%,11%,73% (active),74.5% (active),4%,31%,48.9%
O=[N+]([O-])/C(C(Cl)=C(Cl)Cl)=C(/Sc1ccccc1)N1CCOCC1,5%,99% (active),88.2% (active),2%,99% (active),91.8% (active),-4%,99% (active),85.8% (active),-7%,99% (active),89.2% (active),-20%,99% (active),89.5% (active),15%,98% (active),83.2% (active)
N#CSc1cc(SC#N)c2ccccc2c1N,0%,-3%,70.2% (active),-2%,-12%,62.9%,3%,-9%,57.9%,1%,-27%,-1.2%,19%,28%,81% (active),8%,-2%,63.5%
Nc1ccc(C2CCC[C@H]2c2ccc(N)cc2)cc1 (stereo not given in full),0%,93% (active),48.8%,15%,87% (active),46.8%,14%,90% (active),53.2%,1%,66%,39.6%,-3%,81% (active),58.6%,21%,95% (active),49.1%
COC(CCC[N+](C)(C)C)CC[N+](C)(C)C (stereo not given),11%,81% (active),95.9% (active),-9%,83% (active),97.6% (active),-7%,78% (active),97.8% (active),1%,70% (active),95.9% (active),-9%,70% (active),97.1% (active),8%,81% (active),96.5% (active)
O=[N+]([O-])c1cc(Cl)c(Cl)cc1NS(=O)(=O)c1ccccc1,17%,45%,29.1%,-8%,51%,49.5%,7%,58%,39.4%,25%,84% (active),54.5%,9%,57%,40.4%,10%,76% (active),71.2% (active)
CN(C)CC(CN(C)C)C(=O)c1ccc(Oc2ccc(Cl)c(Cl)c2)cc1,18%,96% (active),93.9% (active),8%,97% (active),96.8% (active),29%,98% (active),96.7% (active),4%,95% (active),93.5% (active),6%,98% (active),94.8% (active),21%,96% (active),96.3% (active)
CSC(SC)=C(C#N)C(=O)Nc1ccc(C)cc1,25%,47%,40.5%,10%,53%,77.3% (active),37%,55%,73.4% (active),36%,37%,29.3%,50%,53%,89.7% (active),8%,8%,83.8% (active)
CSc1nc(NN)cc(-c2ccccc2)n1,0%,23%,12.5%,24%,19%,50.3%,0%,57%,56.7%,2%,-2%,3.1%,-3%,68%,81.2% (active),-1%,54%,79.3% (active)
COC/C=N/Nc1ccc([N+](=O)[O-])cc1,90% (active),98% (active),98.6% (active),45%,98% (active),98.3% (active),90% (active),98% (active),98% (active),46%,98% (active),98.5% (active),94% (active),98% (active),99% (active),90% (active),98% (active),98.5% (active)
O=C(c1cccc(Cl)c1)c1ccc2ccccc2c1C(=O)O,10%,1%,12.3%,-8%,0%,45.9%,-1%,1%,0.7%,-3%,-1%,5.6%,-6%,1%,-1.5%,-6%,5%,5.75%
O=C(CC(c1ccccc1Cl)C(C(=O)O)c1ccccc1)c1ccccc1 (stereo not given),4%,72% (active),81% (active),4%,71% (active),71.7% (active),6%,72% (active),92.5% (active),6%,83% (active),91.5% (active),-4%,67%,43.6%,-1%,78% (active),92.1% (active)

# — PubChem BioAssay (NCI)
